Screening data (PubChem BioAssay)
Mtb UGM inh = M. tuberculosis UGM enzyme inhibitors, primary screen, biochemical, fluorescence polarization, single point; inhibition, % at 10 µM; AID 504406, 2011; 320,000 compounds, 0.06% hits; purified UGM, fluorescence polarization probe displacement; UDP-galactopyranose mutase (Mycobacterium tuberculosis (strain ATCC 25618 / H37Rv)), …; in the data active = inhibition above about 10%, passing the limit was not always enough; inconclusive = no clear call, values can overlap the other calls
GDH-TPI counter = GDH-TPI coupling enzyme inhibitors, primary screen, artefact control for M. tuberculosis FBA inhibitor project, biochemical, absorbance, full deck; GDH-TPI coupled enzyme counterscreen, NADH absorbance; 360,000 compounds, 1.2% hits; inhibition, % at 4.8 µM; in the data active = inhibition above about 30%
FBA Mtb inh = Mtb FBA enzyme inhibitors, primary screen, biochemical, fluorescence, strain H37Rv | inhibition, % at 1 µM | 360,000 compounds, 2.3% hits | Fructose-bisphosphate aldolase (Mycobacterium tuberculosis (strain ATCC 25618 / H37Rv)), … | AID 588726, 2011 | purified M. tuberculosis FBA, fluorescence read-out; in the data active = inhibition above about 27%
Target sequence (P9WQA3 whole entry, looked up): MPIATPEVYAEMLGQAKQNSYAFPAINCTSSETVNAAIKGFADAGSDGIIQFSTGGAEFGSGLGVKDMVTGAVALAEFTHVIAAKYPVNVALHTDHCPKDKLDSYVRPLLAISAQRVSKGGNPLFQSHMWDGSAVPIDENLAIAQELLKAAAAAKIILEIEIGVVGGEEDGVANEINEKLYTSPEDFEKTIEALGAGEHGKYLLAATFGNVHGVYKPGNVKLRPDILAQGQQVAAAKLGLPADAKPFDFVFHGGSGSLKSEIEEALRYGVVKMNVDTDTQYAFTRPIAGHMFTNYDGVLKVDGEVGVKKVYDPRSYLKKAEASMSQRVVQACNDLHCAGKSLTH
Rv3671c inh = Rv3671c serine protease inhibitors, primary screen, biochemical, fluorescence polarization, M. tuberculosis H37Rv; AID 2606, 2010; 320,000 compounds, 0.048% hits; P9WHR9; inhibition, % at 5.96 µM; in the data active = inhibition above about 38%;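 note: extracellular domain of Rv3671c used as enzyme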
Mtb betalactam = beta-lactam sensitization of Mtb H37Rv, H37Rv; 330,000 compounds, 0.27% hits; M. tuberculosis H37Rv growth with meropenem, percent inhibition; inhibition, % at 25 µM; AID 434955, 2010; call rule not given here;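 note: growth measured after seven days incubation then overnight dye step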
FadD28 binding = inhibitors of FadD28 bisubstrate probe binding, primary screen, biochemical, fluorescence polarization, single point | Mycobacterium tuberculosis FadD28 fatty-acid-AMP ligase | inhibition, % at 12.5 µM | 360,000 compounds, 0.22% hits | AID 588549, 2011; in the data active = inhibition above about 8.5%, passing the limit was not always enough; inconclusive = no clear call, values can overlap the other calls
Numbers stand for hits; n = inactive; u = inconclusive; x = no result shown; + = active, no number. This is a sample that favours compounds with a hit; in the whole collection about 3.7% have one here.

SMILES	Mtb UGM inh	GDH-TPI counter	FBA Mtb inh	Rv3671c inh	Mtb betalactam	FadD28 binding
CCCCCn1c(=NC(=O)c2ccco2)c(C(=O)OCC)cc2c(=O)n3ccccc3nc21	n	n	144.4	n	n	n
COc1cccc(Oc2ccc(OC)cc2C(=O)O)c1	n	n	n	n	n	n
CC(=O)c1cnc(Nc2ccccc2)s1	n	n	n	n	n	n
CCn1cc(C(=O)NCCc2ccc(OC)c(OC)c2)c(=O)c2cc(S(=O)(=O)N3CCOCC3)ccc21	n	n	n	n	n	n
CCOCCCn1c(SCC(=O)Nc2oc(C)c3c(C)n[nH]c(=O)c23)nc2ccccc2c1=O	x	n	n	x	x	n
O=C(Nc1ccccc1)C1CCN(S(=O)(=O)c2cccs2)CC1	x	n	n	n	n	n
CCN(CC)c1ccc(/C=N/NC(=O)c2cccc(S(=O)(=O)N3CCOCC3)c2)cc1	n	32.2	n	n	n	n
CCOC(=O)C1=C(O)/C(=C/c2cn(CC(=O)NCC3CCCO3)c3ccccc23)SC1=Nc1ccc(C)cc1 (configuration not stated)	22	n	n	n	n	n
CC12CN3CC(C)(CN(C1)C3c1ccc(Cl)cc1Cl)C2O (configuration not stated)	n	n	n	n	n	n
Cc1ccc(-c2nnc(NC(=O)Cc3ccc(F)cc3)o2)c(C)c1	n	n	n	n	u	n
COc1cc2c(cc1OC)C(c1cc3cc4c(cc3[nH]c1=O)OCO4)N(C(=O)C1CC1)CC2 (configuration not stated)	n	38	n	n	n	n
COc1ccccc1-c1cc2nc(C)cc(C)n2n1	n	n	n	n	n	n
COc1ccc(OC)c(C(C(=O)NC2CCCCC2)N(C(=O)c2snc(C(N)=O)c2N)c2ccccc2OC)c1 (configuration not stated)	n	n	115	n	n	n
CC1(C(=O)Nc2ccc3[nH]ncc3c2)CCN1C(=O)C/C=C/c1ccccc1 (configuration not stated)	x	n	n	x	x	n
COc1ccc(/C=C2\SC(=O)N(CC(=O)N(C)C3CCS(=O)(=O)C3)C2=O)cc1 (configuration not stated)	n	33.9	n	n	n	n
O=C(NC1CCCCCC1)c1ccc(CS(=O)Cc2cccc(Cl)c2)o1 (configuration not stated)	n	n	n	n	n	n
O=C(CNC(=O)c1cccc(F)c1)NC1CC1	n	n	n	n	n	n
O=c1ccc(/C=C/c2ccccc2)nn1Cc1ccccc1	n	n	n	n	n	n
COc1cc(OC)c(OC)cc1/C=N/NC(=O)c1cnccn1	n	n	n	n	n	n
COc1cc(/C=N/NC(=S)Nc2cccc(C(=O)O)c2)ccc1O	n	32	n	n	n	n
Cc1cc(C)n2cc(CSCc3ccccc3)nc2n1	n	n	159.6	n	n	n
CC(=O)Cc1nsc(NC(=O)c2ccc(-c3cccc(Cl)c3)o2)n1	n	61	n	n	n	n
CCOC(=O)N1CCN(C(=O)c2ccc3c(c2)N(Cc2ccc(F)cc2)CCS3)CC1	n	n	n	n	n	n
O=S1(=O)N=C(N/N=C/C=C/c2ccccc2)c2ccccc21	n	40	n	n	n	n
Cc1cc(C)nc(NS(=O)(=O)c2ccc(N)cc2)n1	n	n	n	n	n	n
SMILES	Mtb UGM inh	GDH-TPI counter	FBA Mtb inh	Rv3671c inh	Mtb betalactam	FadD28 binding
Cc1cc(C)nc(N/N=C/C=C/c2ccccc2)n1	n	34	n	n	n	n
Cc1ccccc1-c1cc2nc(NCCOc3ccccc3Cl)n(C)c(=O)c2s1	x	n	n	x	x	n
COc1ccc(-n2c(C)cc(/C=C3\C(=N)N4N=C(CC(=O)N5CCOCC5)SC4=NC3=O)c2C)cc1	n	46	n	n	n	n
c1ccc(CCNCc2cccnc2)cc1	n	n	n	n	n	n
CCOC(=O)CN(C(=O)CSc1nnnn1C)c1ccccc1	n	n	n	n	n	n
Cc1cc(=O)oc2c(CN3CCOCC3)c(O)ccc12	x	37.5	x	x	x	n
Cc1ccc(C(C)C)c(OCC(=O)NNC(=O)CC2OC(=O)c3ccccc32)c1 (configuration not stated)	n	n	n	n	n	n
CCCCc1cc(=O)oc2c(CN(C)C)c(O)c(Cl)cc12	n	n	x	n	u	n
COc1ccc(CCNC(=O)c2ccc(Cl)c(S(=O)(=O)N3CCCC3)c2)cc1	x	n	n	n	n	n
CCOCCCNC(=S)NCCCNc1nc2ccc(C)cc2cc1C#N	n	x	x	n	n	x
O=C1NC(=NCc2ccccc2)S/C1=C\c1ccccc1	n	43	n	n	n	n
COc1ccc(-c2cc(=O)oc3c(C)c(OCC(=O)N[C@@H](Cc4ccc(O)cc4)C(=O)O)ccc23)cc1	n	n	n	n	n	n
CCCCn1c(=NC(=O)c2ccco2)c(C(=O)OCC)cc2c(=O)n3cccc(C)c3nc21	n	n	172.5	n	n	n
CCN(CC)c1ccc(/C=N/N2CCOCC2)cc1	n	42.7	n	n	n	n
O=C(/C=C/Nc1cccc([N+](=O)[O-])c1)c1ccco1	n	35	n	n	n	n
CCc1nc2sc3ccccc3c(=O)c2c(=O)n1Cc1ccc(OC)cc1	n	33.8	n	n	n	n
O=S1(=O)N=C(N/N=C/c2ccccn2)c2ccccc21	n	n	n	n	n	n
CCn1c(SC(C)C(=O)NC2CCCC2)nc2cc(S(N)(=O)=O)ccc21 (configuration not stated)	n	n	n	n	n	n
CC(C)CCNC(=O)c1cn(CC(C)C)c(=O)c2c1c1ccccc1n2C	n	n	n	n	n	n
CC(NC(=O)OC(C)(C)C)C(=O)Oc1ccc2ccc(=O)oc2c1 (configuration not stated)	n	n	+	n	n	n
COc1cc(C(C#N)N2CCCCC2)ccc1O (configuration not stated)	n	33.9	n	n	n	n
CC(C)NC(=O)Nc1cccc2c1O[C@H](CN(C)S(C)(=O)=O)[C@@H](C)CN([C@H](C)CO)C2=O	n	n	n	n	n	n
CSc1ccccc1-c1cnc2cccnn12	x	n	n	x	x	n
O=C(O)c1cccc(CN2C(=O)S/C(=C/c3cccc([N+](=O)[O-])c3)C2=O)c1	n	44	n	n	n	n
Cc1c(C)c2c(OCC(=O)NCc3ccccn3)cc3c(c2oc1=O)CCC(C)(C)O3	n	n	+	n	n	n
Cc1cc(=O)oc2c(CN3CC(C)OC(C)C3)c(O)c(Cl)cc12 (configuration not stated)	n	n	+	n	n	n
O=c1oc2cc(OCc3ccc([N+](=O)[O-])cc3)ccc2c2c1CCCC2	n	n	n	n	n	n
CCN(CC)c1ccc(C=Nc2ccccc2C)c(O)c1	n	37	n	n	n	n
CC1(C(=O)NCc2ccccn2)CCN1C(=O)Cc1ccc(Cl)cc1Cl (configuration not stated)	x	n	n	x	x	n
Cn1ncc(N=Cc2ccccc2[N+](=O)[O-])c1C(N)=O	n	n	n	n	n	n
